Source: PubChem BioAssay (Tox21)
Values joined by “and” are separate entries in the source; they are usually repeats but may differ in a detail not shown here. Equal entries are not always repeated. A number with no mark means an inactive call. Results filed as inconclusive are left out. Where a call stands in place of a potency, no number is given. Active and inactive are the calls of the source. Unless noted, calls follow the shape of the dose curve; as a rule, active = well fitted curve in the direction sought with a large enough effect in the repeat runs; inconclusive = weak or mixed curves; inactive = no such curve, though single readings can be large; an effect the other way counts as inactive or inconclusive.

Columns and labels:
[1] = qHTS assay for small molecules that induce genotoxicity in human embryonic kidney cells expressing luciferase-tagged ATAD5 (AID 651632); also: nearly all actives have a fitted effect of over 15% in size
Procedure, shortened: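 Test compounds were delivered by pin tool onto HEK293T reporter cells (2,000/well) expressing ATAD5 fused to luciferase. After 16 hr at 37C, 5% CO2, Amplite was added for 30 min at room temperature and luminescence was measured.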

[2] = qHTS assay for small molecules that induce genotoxicity in human embryonic kidney cells expressing luciferase-tagged ATAD5 - cell viability (AID 651634; calls by dose curve; also: nearly all actives have a fitted effect of over 25% in size; also: potency is read from the fitted curve at half-maximal effect)
Procedure, shortened: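 Quantitative high-throughput format. HEK293T cells expressing ATAD5 fused to luciferase were plated at 2,000 cells/well and treated 15.5 hr with compound versus DMSO. Viability was determined by fluorescent live-cell protease substrate, 30 min at 37C.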

[3] = qHTS assay for small molecule disruptors of the mitochondrial membrane potential - cell viability (AID 720634; calls by dose curve; also: nearly all actives have a fitted effect of over 20% in size; also: potency is read from the fitted curve at half-maximal effect)
Procedure, shortened: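 Same-well counter-screen: following the MMP dye addition, CellTiter-Glo was added to 1 hr compound-treated HepG2 cells and luminescence read after 30 min at room temperature.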

[4] = qHTS assay to test for compound auto fluorescence at 590 nm (red) in HepG2 cells (AID 720674)
Procedure, shortened: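 1 hr compound incubation on HepG2 cells, 37 C, 5% CO2; plate read ex 540 nm / em 590 nm; intensities reported as Rose Bengal sodium equivalents.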

[5] = qHTS assay to test for compound auto fluorescence at 535 nm (green) in HepG2 cells (AID 720675)
[6] = qHTS assay to test for compound auto fluorescence at 460 nm (blue) in HEK293 cells (AID 720678)
Procedure, shortened: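 Blue-channel (Ex/Em 405/460 nm) intensity measured in HEK293 cultures after overnight compound exposure at 37C; signal expressed relative to triamterene. Cells plated 2,000 per well in 10% dialyzed FBS medium and allowed 4-5 hr to attach.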

[7] = qHTS assay to test for compound auto fluorescence at 590 nm (red) in HEK293 cells (AID 720679)
Procedure, shortened: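 Red-channel autofluorescence (Ex/Em 540/590 nm; Rose Bengal sodium reference) was measured after overnight 37C, 5% CO2 exposure of attached HEK293 cells, 2,000 per well in medium with 10% dialyzed FBS.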

[8] = qHTS assay to test for compound auto fluorescence at 535 nm (green) in HEK293 cells (AID 720680)
[9] = qHTS assay to test for compound auto fluorescence at 460 nm (blue) in HEK293 cell free culture (AID 720681)
Procedure, shortened: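 Blue fluorescence (Ex 405/Em 460 nm, triamterene-equivalent) was read immediately after pin transfer of compound or DMSO into medium (DMEM, 10% FBS) without cells.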

[10] = qHTS assay to test for compound auto fluorescence at 535 nm (green) in HEK293 cell free culture (AID 720682)
Procedure, shortened: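 Intrinsic compound fluorescence is measured in culture medium containing 10% FBS, with excitation at 485 nm and detection at 535 nm, referenced to fluorescein.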

[11] = qHTS assay to test for compound auto fluorescence at 590 nm (red) in HEK293 cell free culture (AID 720683)
Procedure, shortened: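 Red-channel autofluorescence of compounds in culture medium (DMEM, 10% FBS), no cells, measured at 540/590 nm. Rose Bengal sodium is the reference fluorophore for equivalence.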

[12] = qHTS assay to test for compound auto fluorescence at 590 nm (red) in HepG2 cell free culture (AID 720684)
Procedure, shortened: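 No cells present: MEM + 10% FBS only. Compound pinned in, red label read (540/590 nm). Activity = fluorescence equivalent to Rose Bengal sodium.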

[13] = qHTS assay to test for compound auto fluorescence at 460 nm (blue) in HepG2 cell free culture (AID 720685)
Procedure, shortened: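 Cell-free plates of MEM plus 10% FBS received 23 nL compound or DMSO vehicle; blue-channel (405/460 nm) intensity scored against triamterene as reference fluorophore.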

[14] = qHTS assay to test for compound auto fluorescence at 535 nm (green) in HepG2 cell free culture (AID 720686)
[15] = qHTS assay to test for compound auto fluorescence at 460 nm (blue) in HepG2 cells (AID 720687)
Procedure, shortened: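 Blue-channel autofluorescence (Ex/Em 405/460 nm, triamterene-equivalent) was measured after 1 hr compound exposure at 37 C, 5% CO2. Cells were HepG2, plated overnight at 37 C in MEM plus 10% FBS.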

[16] = target: Glucocorticoid receptor (Homo sapiens) (UniProt P04150); test: qHTS assay to identify small molecule agonists of the glucocorticoid receptor (GR) signaling pathway (AID 720691; active = well fitted activation curve with a large enough effect in the signal ratio in the repeat runs, not every such curve was filed as active; the % refers to the signal ratio)
Procedure, shortened: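 A HeLa cervical cancer line expressing GR and a glucocorticoid response element-driven beta-lactamase gene is treated with compounds for 18 h; LiveBLAzer B/G FRET substrate is then applied and fluorescence read.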

[17] = qHTS assay for small molecule disruptors of the mitochondrial membrane potential (AID 720635); also: potency is read from the fitted curve at half-maximal effect
Procedure, shortened: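 Mitochondrial membrane potential tracked with Mito-MPS dye, red aggregates (ex 540/em 590 nm) against green monomers (ex 490/em 535 nm). Compound treatment 1 hr at 37C, dye 30 min in HepG2.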

[18] = target: Glucocorticoid receptor (Homo sapiens) (UniProt P04150); test: qHTS assay to identify small molecule antagonists of the glucocorticoid receptor (GR) signaling pathway (AID 720692; active = well fitted inhibition curve with a large enough effect in the signal ratio in the repeat runs, not every such curve was filed as active; the % refers to the signal ratio; also: potency is read from the fitted curve at half-maximal effect)
Procedure, shortened: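 GRE-bla HeLa line, dex-stimulated (5 nM final). Compound exposure 18 h, 37 C. Beta-lactamase FRET read after 2 h RT substrate.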

[19] = qHTS assay for small molecule agonists of the p53 signaling pathway - cell viability (AID 651633; calls by dose curve; also: nearly all actives have a fitted effect of over 30% in size; also: potency is read from the fitted curve at half-maximal effect)
Procedure, shortened: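 Viability counter-read: CellTiter-Glo luminescence (30 min, room temperature) in the same p53RE-bla plates. These plates had been exposed to compounds for 16 h at 37 C.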

Chain of Glucocorticoid receptor (Homo sapiens) (P04150 whole entry, looked up): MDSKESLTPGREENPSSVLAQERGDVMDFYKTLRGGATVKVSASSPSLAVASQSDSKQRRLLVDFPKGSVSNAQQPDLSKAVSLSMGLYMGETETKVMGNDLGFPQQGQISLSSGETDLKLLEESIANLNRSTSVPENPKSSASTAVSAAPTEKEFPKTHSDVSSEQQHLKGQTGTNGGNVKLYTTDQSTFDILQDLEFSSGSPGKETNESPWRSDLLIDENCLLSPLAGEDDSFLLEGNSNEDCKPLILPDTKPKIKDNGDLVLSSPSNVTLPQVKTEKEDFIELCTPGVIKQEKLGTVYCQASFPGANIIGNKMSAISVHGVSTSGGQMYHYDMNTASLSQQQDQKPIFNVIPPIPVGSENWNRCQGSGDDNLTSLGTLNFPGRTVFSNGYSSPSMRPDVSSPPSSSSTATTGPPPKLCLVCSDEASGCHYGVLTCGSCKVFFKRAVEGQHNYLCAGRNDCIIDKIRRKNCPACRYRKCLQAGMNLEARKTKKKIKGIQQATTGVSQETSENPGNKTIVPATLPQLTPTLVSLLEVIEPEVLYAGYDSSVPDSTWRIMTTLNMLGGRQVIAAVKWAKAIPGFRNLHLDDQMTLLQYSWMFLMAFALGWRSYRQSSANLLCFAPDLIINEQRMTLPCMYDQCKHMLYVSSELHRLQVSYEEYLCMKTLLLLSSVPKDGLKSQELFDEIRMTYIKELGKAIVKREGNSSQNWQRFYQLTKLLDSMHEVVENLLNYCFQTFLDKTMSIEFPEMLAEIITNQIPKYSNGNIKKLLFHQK

| SMILES | Potency [1] | Potency [2] | Potency [3] | outcome [4] | outcome [5] | outcome [6] | outcome [7] | outcome [8] | outcome [9] | outcome [10] | outcome [11] | outcome [12] | outcome [13] | outcome [14] | outcome [15] | outcome [16] | Potency [17] | Potency [18] | Potency [19] |
| --- | --- | --- | --- | --- | --- | --- | --- | --- | --- | --- | --- | --- | --- | --- | --- | --- | --- | --- | --- |
| Cc1ccccc1CCl | inactive | inactive | inactive | inactive | inactive | inactive | inactive | inactive | inactive | inactive | inactive | inactive | inactive | inactive | inactive | inactive |  |  |  |
| NS(=O)(=O)C(F)(F)C(F)(F)C(F)(F)C(F)(F)C(F)(F)C(F)(F)C(F)(F)C(F)(F)F | inactive | inactive |  | inactive | inactive | inactive | inactive | inactive | inactive | inactive | inactive | inactive | inactive | inactive | inactive |  | 1.93 µM (active) |  |  |
| O=C(NC(=O)c1c(F)cccc1F)Nc1ccc(OC(F)(F)C(F)OC(F)(F)F)c(Cl)c1 (stereo not drawn) | inactive | inactive | inactive | inactive | inactive | inactive | inactive | inactive | inactive | inactive | inactive |  | inactive | inactive | inactive |  |  | inactive |  |
| C[C@H]1CNCCc2ccc(Cl)cc21 | inactive | inactive | inactive | inactive | inactive | inactive | inactive | inactive | inactive | inactive | inactive |  | inactive | inactive | inactive | inactive | inactive | inactive |  |
| COC(=O)C(C)N(C(=O)Cc1ccccc1)c1c(C)cccc1C (stereo not drawn) | inactive | inactive |  |  | inactive | inactive | inactive | inactive | inactive | inactive | inactive |  | inactive | inactive | inactive | inactive |  |  | inactive |
| COP(=S)(OC)Oc1cc(Cl)c(I)cc1Cl | inactive | inactive |  | inactive |  | inactive | inactive | inactive | inactive | inactive | inactive | inactive | inactive | inactive | inactive |  |  | 24.5 µM (active) | inactive |
| CC(O)(CS(=O)(=O)c1ccc(F)cc1)C(=O)Nc1ccc(C#N)c(C(F)(F)F)c1 (stereo not drawn) | inactive | inactive |  | inactive |  | inactive | inactive | inactive | inactive | inactive | inactive | inactive | inactive | inactive | inactive |  |  | inactive | inactive |
| O=C(N[C@H](c1ccccc1)[C@@H]1CN2CCC1CC2)c1c(Cl)ccc(C(F)(F)F)c1Cl | inactive | inactive |  | inactive | inactive | inactive | inactive | inactive | inactive | inactive | inactive |  | inactive |  | inactive | inactive | 43.9 µM (active) | inactive |  |
| C=CC(=O)OCCCCO | inactive | inactive | inactive |  |  | inactive | inactive | inactive | inactive | inactive | inactive | inactive | inactive | inactive | inactive |  | inactive |  |  |
| N#CCC#N | inactive | inactive | inactive | inactive | inactive | inactive |  | inactive | inactive | inactive | inactive | inactive | inactive | inactive | inactive |  |  | inactive |  |
| CC(=O)c1cc2c(cc1C)C(C)(C)C(C)CC2(C)C (stereo not drawn) | inactive | inactive |  | inactive | inactive | inactive | inactive | inactive | inactive | inactive | inactive | inactive | inactive |  | inactive |  | 54.5 µM (active) |  |  |
| Clc1cccc2ccccc12 | inactive | inactive | inactive | inactive | inactive | inactive | inactive | inactive | inactive | inactive | inactive | inactive | inactive | inactive | inactive |  | inactive |  |  |
| CCCN(CCC)c1c([N+](=O)[O-])cc(S(C)(=O)=O)cc1[N+](=O)[O-] | inactive | inactive |  | inactive |  | inactive | inactive | inactive | inactive | inactive | inactive | inactive | inactive | inactive | inactive | inactive |  | inactive | inactive |
| O=C(O)C1(c2ccc3c(c2)OC[C@H](Cc2ccc(-c4ccccc4)cc2)[C@H]3O)CCCC1 | inactive | inactive | inactive | inactive | inactive | inactive |  | inactive | inactive | inactive | inactive | inactive | inactive |  | inactive |  |  |  |  |
| Cl/C=C\Cl | inactive | inactive | inactive | inactive |  | inactive | inactive | inactive | inactive | inactive | inactive | inactive | inactive | inactive | inactive |  | inactive | inactive |  |
| CS/C(C)=N/OC(=O)N(C)SN(C)C(=O)O/N=C(\C)SC | inactive |  | inactive | inactive | inactive | inactive | inactive | inactive | inactive | inactive | inactive | inactive | inactive | inactive | inactive | inactive | inactive |  | inactive |
| CC(C)(OO)c1ccccc1 | inactive | inactive | inactive | inactive |  | inactive | inactive | inactive | inactive | inactive | inactive | inactive | inactive | inactive | inactive | inactive | inactive |  |  |
| CC(C)(C)C(O)C(Oc1ccc(Cl)cc1)n1cncn1 (stereo not drawn) |  |  |  | inactive | inactive | inactive | inactive | inactive | inactive | inactive | inactive | inactive | inactive | inactive | inactive |  |  |  |  |
| C=CCN1CC[C@]23c4c5ccc(O)c4O[C@H]2C(=O)CC[C@@]3(O)[C@H]1C5 |  | inactive | inactive | inactive | inactive | inactive | inactive | inactive | inactive | inactive | inactive | inactive | inactive |  | inactive |  | inactive |  | inactive |
| COP(=S)(Oc1cc(Cl)c(Br)cc1Cl)c1ccccc1 (stereo not drawn) |  | inactive | 48.6 µM (active) |  | inactive | inactive | inactive | inactive | inactive | inactive | inactive | inactive | inactive | inactive | inactive | inactive | 48.6 µM (active) |  |  |
| CC(C)O.CC(C)O.OCCN(CCO)CCO.OCCN(CCO)CCO.[Ti] |  | inactive |  |  |  | inactive | inactive | inactive | inactive | inactive | inactive | inactive | inactive | inactive | inactive |  |  |  |  |
| O=C1c2ccccc2C(=O)C1C(=O)C(c1ccccc1)c1ccccc1 |  | inactive | inactive | inactive |  | inactive | inactive | inactive | inactive | inactive | inactive | inactive | inactive |  | inactive |  | 21.1 µM (active) | 21.3 µM (active) |  |
| CC(C)N(CCC(C(N)=O)(c1ccccc1)c1ccccn1)C(C)C (stereo not drawn) |  | inactive | inactive | inactive | inactive | inactive | inactive | inactive | inactive | inactive | inactive | inactive | inactive | inactive | inactive |  | inactive |  | inactive |
| CO/N=C(/C(=O)OC)c1ccccc1COc1ccccc1C | inactive | inactive |  | inactive | inactive | inactive | inactive | inactive | inactive | inactive | inactive | inactive | inactive | inactive | inactive | inactive |  |  |  |
| C=CC[C@]1(O)CC[C@H]2[C@@H]3CCC4=CC(=O)CCC4=C3C=C[C@@]21C |  | inactive | inactive | inactive | inactive | inactive | inactive | inactive | inactive | inactive | inactive | inactive | inactive | inactive | inactive |  | inactive | 0.301 µM (active) |  |
| C(=NC1CCCCC1)=NC1CCCCC1 |  | 30.8 µM (active) and 43.3 µM (active) | 5.48 µM (active) |  | inactive | inactive | inactive | inactive | inactive | inactive | inactive | inactive | inactive | inactive | inactive |  | 138 nM (active) and 217 nM (active) |  | 30.8 µM (active) and 17.2 µM (active) |
